# Reference: ChEMBL document CHEMBL1961873, “Compounds: GSK PKIS; Assays: Nanosyn kinase panel” (2012)
# Assays:
# [1] = target: T1, Serine/threonine-protein kinase Nek9 (Homo sapiens) (UniProt Q8TD19); details: at 1 µM;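 further: each value is a mean percent inhibition of NEK9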
# T1 sequence (whole entry): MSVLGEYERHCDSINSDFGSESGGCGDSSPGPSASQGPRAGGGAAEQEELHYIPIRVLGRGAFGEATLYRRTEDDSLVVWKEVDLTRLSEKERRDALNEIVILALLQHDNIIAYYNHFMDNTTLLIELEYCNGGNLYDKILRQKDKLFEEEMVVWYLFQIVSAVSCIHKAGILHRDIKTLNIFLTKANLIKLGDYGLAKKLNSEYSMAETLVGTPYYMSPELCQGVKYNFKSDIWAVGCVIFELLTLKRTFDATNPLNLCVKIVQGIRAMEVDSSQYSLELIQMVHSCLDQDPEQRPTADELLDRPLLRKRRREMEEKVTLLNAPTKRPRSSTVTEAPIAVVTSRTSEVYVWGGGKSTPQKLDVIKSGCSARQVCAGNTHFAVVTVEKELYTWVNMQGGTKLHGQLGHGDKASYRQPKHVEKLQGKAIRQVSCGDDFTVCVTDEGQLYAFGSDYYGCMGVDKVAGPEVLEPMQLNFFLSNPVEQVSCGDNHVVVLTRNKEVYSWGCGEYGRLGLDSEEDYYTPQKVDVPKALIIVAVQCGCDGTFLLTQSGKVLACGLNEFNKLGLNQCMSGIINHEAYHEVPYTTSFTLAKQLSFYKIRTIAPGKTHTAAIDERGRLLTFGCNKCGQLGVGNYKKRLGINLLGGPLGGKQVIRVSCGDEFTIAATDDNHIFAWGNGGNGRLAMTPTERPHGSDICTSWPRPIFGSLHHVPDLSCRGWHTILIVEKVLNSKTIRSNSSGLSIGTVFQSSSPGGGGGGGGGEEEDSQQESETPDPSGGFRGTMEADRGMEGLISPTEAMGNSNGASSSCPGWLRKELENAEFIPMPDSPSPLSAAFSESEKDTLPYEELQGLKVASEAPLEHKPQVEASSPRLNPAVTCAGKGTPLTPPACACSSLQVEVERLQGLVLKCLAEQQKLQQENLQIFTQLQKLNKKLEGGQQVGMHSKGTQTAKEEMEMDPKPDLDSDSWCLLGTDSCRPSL
# [2] = target: Serine/threonine-protein kinase PLK1 (Homo sapiens) (UniProt P53350); details: at 0.1 µM
# [3] = target: Serine/threonine-protein kinase PLK1 (Homo sapiens) (UniProt P53350); details: at 1 µM
# [4] = target: T2, Dual specificity protein kinase TTK (Homo sapiens) (UniProt P33981); details: at 0.1 µM
# T2 sequence (whole entry): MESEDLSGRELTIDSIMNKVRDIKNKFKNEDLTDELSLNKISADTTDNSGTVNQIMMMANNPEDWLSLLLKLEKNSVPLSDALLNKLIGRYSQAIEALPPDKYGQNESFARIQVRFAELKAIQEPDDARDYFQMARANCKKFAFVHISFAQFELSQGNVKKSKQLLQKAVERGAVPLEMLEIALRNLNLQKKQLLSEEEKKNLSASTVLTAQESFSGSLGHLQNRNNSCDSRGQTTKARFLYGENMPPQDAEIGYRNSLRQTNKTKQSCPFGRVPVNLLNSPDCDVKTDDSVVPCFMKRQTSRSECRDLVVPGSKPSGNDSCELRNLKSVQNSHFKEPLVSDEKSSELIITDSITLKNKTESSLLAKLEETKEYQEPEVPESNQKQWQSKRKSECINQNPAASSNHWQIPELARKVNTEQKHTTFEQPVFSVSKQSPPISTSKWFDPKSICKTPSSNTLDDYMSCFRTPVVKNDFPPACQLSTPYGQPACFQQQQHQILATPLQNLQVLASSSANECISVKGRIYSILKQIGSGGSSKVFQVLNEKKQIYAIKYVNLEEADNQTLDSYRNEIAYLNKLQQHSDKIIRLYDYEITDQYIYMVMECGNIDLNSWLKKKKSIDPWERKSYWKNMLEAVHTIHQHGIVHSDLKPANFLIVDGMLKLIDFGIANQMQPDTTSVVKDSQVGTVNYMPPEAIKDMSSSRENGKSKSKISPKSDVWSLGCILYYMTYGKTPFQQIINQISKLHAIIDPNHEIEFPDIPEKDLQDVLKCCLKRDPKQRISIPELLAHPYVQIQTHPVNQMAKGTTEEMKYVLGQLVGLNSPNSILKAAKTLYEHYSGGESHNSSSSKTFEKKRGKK
# [5] = tested on: T3, Receptor-type tyrosine-protein kinase FLT3 (Homo sapiens), P36888 [D835Y]; details: at 1 µM
# T3 sequence (whole entry): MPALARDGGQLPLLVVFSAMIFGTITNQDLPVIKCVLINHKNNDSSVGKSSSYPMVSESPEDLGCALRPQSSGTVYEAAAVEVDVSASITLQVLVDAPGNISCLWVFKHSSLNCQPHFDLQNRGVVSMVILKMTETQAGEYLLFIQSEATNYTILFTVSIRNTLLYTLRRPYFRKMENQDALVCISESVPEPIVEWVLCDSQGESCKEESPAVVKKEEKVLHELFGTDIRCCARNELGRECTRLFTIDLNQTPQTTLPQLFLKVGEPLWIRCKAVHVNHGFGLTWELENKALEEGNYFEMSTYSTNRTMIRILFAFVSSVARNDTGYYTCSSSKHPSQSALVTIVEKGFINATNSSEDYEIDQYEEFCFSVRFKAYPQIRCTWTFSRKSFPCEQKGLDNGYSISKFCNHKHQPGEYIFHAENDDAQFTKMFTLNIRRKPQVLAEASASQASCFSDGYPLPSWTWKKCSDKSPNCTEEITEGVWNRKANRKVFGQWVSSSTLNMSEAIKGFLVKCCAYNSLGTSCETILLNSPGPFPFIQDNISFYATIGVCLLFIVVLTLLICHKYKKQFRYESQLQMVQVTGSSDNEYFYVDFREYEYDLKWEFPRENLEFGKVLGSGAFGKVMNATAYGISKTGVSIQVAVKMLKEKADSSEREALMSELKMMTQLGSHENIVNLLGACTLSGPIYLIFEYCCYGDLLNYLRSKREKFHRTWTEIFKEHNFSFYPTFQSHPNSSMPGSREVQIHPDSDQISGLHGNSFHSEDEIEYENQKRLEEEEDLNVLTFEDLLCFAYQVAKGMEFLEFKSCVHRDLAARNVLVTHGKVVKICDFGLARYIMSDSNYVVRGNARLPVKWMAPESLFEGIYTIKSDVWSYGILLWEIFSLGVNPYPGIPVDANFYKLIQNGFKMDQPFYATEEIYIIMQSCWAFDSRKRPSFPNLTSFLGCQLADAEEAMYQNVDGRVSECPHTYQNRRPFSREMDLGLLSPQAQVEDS
# [6] = target: Vascular endothelial growth factor receptor 3 (Homo sapiens) (UniProt P35916); details: at 0.1 µM
# [7] = target: Vascular endothelial growth factor receptor 3 (Homo sapiens) (UniProt P35916); details: at 1 µM
# [8] = target: Macrophage colony-stimulating factor 1 receptor (Homo sapiens) (UniProt P07333); details: at 0.1 µM
# [9] = target: Macrophage colony-stimulating factor 1 receptor (Homo sapiens) (UniProt P07333); details: at 1 µM
# [10] = target: Tyrosine-protein kinase Fyn (Homo sapiens) (UniProt P06241); details: at 0.1 µM
# Tyrosine-protein kinase Fyn (Homo sapiens), sequence (P06241 2-537 limits assumed): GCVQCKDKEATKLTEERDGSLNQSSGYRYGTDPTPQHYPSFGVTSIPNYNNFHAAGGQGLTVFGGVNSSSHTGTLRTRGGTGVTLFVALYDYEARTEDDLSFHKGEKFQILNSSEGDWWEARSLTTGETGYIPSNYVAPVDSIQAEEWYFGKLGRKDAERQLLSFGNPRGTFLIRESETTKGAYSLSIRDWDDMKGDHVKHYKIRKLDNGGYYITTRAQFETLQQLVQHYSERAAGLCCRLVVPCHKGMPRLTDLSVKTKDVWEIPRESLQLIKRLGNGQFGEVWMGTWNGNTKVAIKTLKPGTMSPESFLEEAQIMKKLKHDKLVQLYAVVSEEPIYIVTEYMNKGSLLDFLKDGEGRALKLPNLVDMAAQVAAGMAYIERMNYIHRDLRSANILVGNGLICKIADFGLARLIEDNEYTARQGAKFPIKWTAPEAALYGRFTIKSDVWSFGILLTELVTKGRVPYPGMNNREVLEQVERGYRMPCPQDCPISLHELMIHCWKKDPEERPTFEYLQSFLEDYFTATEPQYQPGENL
# Macrophage colony-stimulating factor 1 receptor (Homo sapiens), sequence (P07333 whole entry): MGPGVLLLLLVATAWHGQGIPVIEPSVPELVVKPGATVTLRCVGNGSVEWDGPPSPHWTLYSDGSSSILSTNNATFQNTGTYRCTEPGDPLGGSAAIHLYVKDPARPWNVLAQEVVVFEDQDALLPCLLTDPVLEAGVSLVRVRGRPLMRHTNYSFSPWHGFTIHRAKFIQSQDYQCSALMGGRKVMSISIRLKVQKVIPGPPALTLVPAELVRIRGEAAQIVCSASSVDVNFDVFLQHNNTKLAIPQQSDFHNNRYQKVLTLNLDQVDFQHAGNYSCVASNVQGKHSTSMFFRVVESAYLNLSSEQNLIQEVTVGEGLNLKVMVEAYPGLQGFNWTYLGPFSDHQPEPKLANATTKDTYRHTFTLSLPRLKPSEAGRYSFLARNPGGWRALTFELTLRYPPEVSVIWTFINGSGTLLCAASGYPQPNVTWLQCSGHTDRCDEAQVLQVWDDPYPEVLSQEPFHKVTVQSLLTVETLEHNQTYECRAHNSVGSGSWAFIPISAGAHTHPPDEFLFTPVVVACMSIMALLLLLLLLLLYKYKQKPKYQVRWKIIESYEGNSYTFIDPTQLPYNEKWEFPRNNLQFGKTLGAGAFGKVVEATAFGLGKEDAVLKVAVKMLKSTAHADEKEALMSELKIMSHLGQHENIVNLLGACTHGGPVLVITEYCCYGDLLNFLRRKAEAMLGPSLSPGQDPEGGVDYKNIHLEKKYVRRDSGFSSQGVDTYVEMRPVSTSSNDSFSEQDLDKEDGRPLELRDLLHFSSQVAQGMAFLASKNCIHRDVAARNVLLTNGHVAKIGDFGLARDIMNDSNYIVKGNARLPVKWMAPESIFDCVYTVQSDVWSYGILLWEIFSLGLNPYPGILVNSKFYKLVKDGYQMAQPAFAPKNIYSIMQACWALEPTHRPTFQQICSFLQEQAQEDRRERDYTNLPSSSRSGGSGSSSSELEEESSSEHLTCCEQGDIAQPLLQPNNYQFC
# Vascular endothelial growth factor receptor 3 (Homo sapiens), sequence (P35916 whole entry): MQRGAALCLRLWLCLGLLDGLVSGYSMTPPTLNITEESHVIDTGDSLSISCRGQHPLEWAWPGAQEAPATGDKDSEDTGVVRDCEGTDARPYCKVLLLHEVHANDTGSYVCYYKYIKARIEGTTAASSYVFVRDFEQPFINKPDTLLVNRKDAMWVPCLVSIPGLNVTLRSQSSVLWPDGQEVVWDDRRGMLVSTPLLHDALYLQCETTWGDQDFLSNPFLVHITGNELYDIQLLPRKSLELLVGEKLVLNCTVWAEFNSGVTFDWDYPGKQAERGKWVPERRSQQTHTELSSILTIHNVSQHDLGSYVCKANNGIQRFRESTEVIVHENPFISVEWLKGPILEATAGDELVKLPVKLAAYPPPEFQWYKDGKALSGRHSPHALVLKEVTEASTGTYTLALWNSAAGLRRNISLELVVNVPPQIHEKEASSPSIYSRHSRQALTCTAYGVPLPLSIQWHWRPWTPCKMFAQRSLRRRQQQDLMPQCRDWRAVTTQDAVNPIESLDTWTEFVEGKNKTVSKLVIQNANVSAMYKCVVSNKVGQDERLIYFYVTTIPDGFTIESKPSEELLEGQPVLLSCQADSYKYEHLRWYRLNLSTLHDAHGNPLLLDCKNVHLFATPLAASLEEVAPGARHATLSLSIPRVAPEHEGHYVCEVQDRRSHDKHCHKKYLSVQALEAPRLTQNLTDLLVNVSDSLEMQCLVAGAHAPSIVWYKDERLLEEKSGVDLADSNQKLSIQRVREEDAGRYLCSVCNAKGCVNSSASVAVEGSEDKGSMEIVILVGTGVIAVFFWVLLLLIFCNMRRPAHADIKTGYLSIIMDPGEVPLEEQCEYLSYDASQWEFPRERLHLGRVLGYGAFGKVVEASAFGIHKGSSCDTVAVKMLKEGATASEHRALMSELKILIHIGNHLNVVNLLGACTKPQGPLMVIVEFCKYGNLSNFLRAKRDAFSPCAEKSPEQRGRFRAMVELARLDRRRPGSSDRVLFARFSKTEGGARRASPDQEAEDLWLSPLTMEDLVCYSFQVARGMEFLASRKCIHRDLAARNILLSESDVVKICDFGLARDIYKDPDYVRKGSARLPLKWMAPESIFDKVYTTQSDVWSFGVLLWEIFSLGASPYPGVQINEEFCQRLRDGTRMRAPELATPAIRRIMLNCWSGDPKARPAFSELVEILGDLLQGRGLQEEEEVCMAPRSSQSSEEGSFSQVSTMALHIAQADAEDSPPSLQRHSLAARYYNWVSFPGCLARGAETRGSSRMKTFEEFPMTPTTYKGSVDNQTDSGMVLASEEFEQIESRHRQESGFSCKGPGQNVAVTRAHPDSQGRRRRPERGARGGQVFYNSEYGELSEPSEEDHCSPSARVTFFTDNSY
# Serine/threonine-protein kinase PLK1 (Homo sapiens), sequence (P53350 whole entry): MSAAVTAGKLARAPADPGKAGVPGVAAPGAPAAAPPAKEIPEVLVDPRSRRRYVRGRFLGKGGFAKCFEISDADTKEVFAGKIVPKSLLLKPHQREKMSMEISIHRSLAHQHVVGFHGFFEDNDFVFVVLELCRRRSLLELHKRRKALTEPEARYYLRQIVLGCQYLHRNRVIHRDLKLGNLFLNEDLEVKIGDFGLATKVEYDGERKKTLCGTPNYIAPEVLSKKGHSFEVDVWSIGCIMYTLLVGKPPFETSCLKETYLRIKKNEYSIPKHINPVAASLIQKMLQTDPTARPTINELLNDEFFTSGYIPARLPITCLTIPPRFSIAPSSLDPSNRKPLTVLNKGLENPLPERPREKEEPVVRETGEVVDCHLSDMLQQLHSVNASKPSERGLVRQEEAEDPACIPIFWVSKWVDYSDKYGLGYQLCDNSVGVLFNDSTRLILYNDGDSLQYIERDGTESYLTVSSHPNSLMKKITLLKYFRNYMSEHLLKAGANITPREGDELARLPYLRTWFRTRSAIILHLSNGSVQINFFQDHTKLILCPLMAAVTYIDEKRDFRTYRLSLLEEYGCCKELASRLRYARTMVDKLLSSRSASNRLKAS
SMILES,inhibition [1],inhibition [2],inhibition [3],inhibition [4],inhibition [5],inhibition [6],inhibition [7],inhibition [8],inhibition [9],inhibition [10]
Cn1c(-c2nonc2N)nc2cnccc21,10.4%,4.28%,5.16%,5.36%,6.27%,2.31%,-0.12%,-0.13%,4.58%,1.61%
CCn1c(-c2nonc2N)nc2cncc(C(=O)NCCNC)c21,11.9%,6.23%,5.87%,9.43%,3.12%,1.03%,3.05%,-0.11%,3.41%,2.35%
CNC(=O)c1sc(-n2cnc3cc(OC)c(OC)cc32)cc1OCc1ccccc1C(F)(F)F,9.14%,4.65%,17.8%,4.81%,-2.47%,3.76%,6.76%,-2.22%,7.07%,2.51%
N#Cc1ccc2c(-c3ccnc(NC4CC4)n3)c(-c3ccc(F)cc3)nn2c1,4.02%,2.66%,0.98%,2.64%,4.7%,-1.37%,4.18%,-2.75%,4.65%,-0.41%
O=C(Nc1n[nH]c2nnc(-c3cccnc3)cc12)C1CC1,1.12%,-0.87%,2.11%,1.85%,-1.95%,0.27%,3.35%,-1.71%,5.46%,1.64%
OCCCNc1nccc(-c2c(-c3ccc(F)cc3)nn3cc(C(F)(F)F)ccc23)n1,0.58%,3.57%,1.96%,3.55%,1.7%,-2.7%,2.54%,1.88%,6.34%,0.07%
CNC(=O)c1cncc(/C=C/c2ccccc2C)c1,3.57%,4.47%,3.11%,8.61%,2.62%,6.74%,3.1%,-0.27%,4.09%,-0.42%
O=C(O[C@H]1CN[C@H](C#Cc2cc3ncnc(Nc4ccc(OCc5cccc(F)c5)c(Cl)c4)c3s2)C1)N1CCOCC1,13.5%,3.78%,4.55%,12.4%,-1.26%,6.24%,3.14%,1.07%,1.72%,3.75%
